Drawing on PubChem BioAssay (EPA / NIEHS), this text covers outcome and AC50 for three compounds.

Common to all, as to conditions: mRNA level, 48 h; actives raise or lower the signal
Read-out in experiment [1]: Alkaline Phosphatase, Placental (ALPP) gene, ALPP (gene 250)
In words: LTEA_HepaRG_ALPP: Life Technologies and Expression Analysis (LTEA) Assay for Alkaline Phosphatase, Placental (ALPP) gene using HepaRG (AID 2283468). A digest of the protocol: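 ALPP transcript level, measured by qRT-PCR and normalized to three housekeeping genes (ACTB, GAPDH, POLR2A), after 48 h dosing of differentiated HepaRG in serum-free induction medium. Top concentration 100 uM with half-log dilutions (8 points, 0.5% DMSO, duplicates); bidirectional fitting relative to DMSO.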

Read-out in experiment [2]: Bcl-2 (BAD) gene, BAD (gene 572)
Briefly: LTEA_HepaRG_BAD: Life Technologies and Expression Analysis (LTEA) Assay for Bcl-2 (BAD) gene using HepaRG (AID 2283469). Summed up:
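Read-out: qRT-PCR of BAD mRNA, normalized to three housekeeping genes. Human HepaRG cultures got 48 h chemical exposure in 0.5% DMSO, duplicate eight-point half-log series topping at 100 uM. Gain or loss of signal fitted versus DMSO vehicle.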

Read-out in experiment [3]: Bcl-2 (BAX) gene, BAX (gene 581)
In words: LTEA_HepaRG_BAX: Life Technologies and Expression Analysis (LTEA) Assay for Bcl-2 (BAX) gene using HepaRG (AID 2283470). Summed up: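 Gene expression measured by Fluidigm qRT-PCR with three housekeeping genes for normalisation. HepaRG cells, plated 48 h beforehand, treated 48 h at up to 100 uM (8-point, half-log) in 0.5% DMSO. Bidirectional fitting versus DMSO.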

Read-out in experiment [4]: adenosine kinase (ADK) gene, ADK (gene 132)
Briefly: LTEA_HepaRG_ADK: Life Technologies and Expression Analysis (LTEA) Assay for adenosine kinase (ADK) gene using HepaRG (AID 2283471). A digest of the protocol: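 Read-out is ADK transcript level measured by qRT-PCR and normalised to three housekeeping genes. Cells are human HepaRG, dosed for 48 h at up to 100 uM in 0.5% DMSO. Gain or loss of signal is fitted against DMSO controls.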

Read-out in experiment [5]: Alpha-fetoprotein (AFP) gene, AFP (gene 174)
Briefly: LTEA_HepaRG_AFP: Life Technologies and Expression Analysis (LTEA) Assay for Alpha-fetoprotein (AFP) gene using HepaRG (AID 2283472). A digest of the protocol: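 AFP transcript measured by TaqMan qRT-PCR with three housekeeping genes for normalization, after 48 h chemical treatment of HepaRG cells (top 100 uM, half-log steps, 0.5% DMSO). Gain or loss fitted against vehicle.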

Read-out in experiment [6]: BCL2L11 (gene 10018)
Briefly: LTEA_HepaRG_BCL2L11: Life Technologies and Expression Analysis (LTEA) Assay for Bcl-2 (BCL2L11) gene using HepaRG (AID 2283473). A digest of the protocol: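 BCL2L11 transcript levels are measured by Fluidigm qRT-PCR, normalized to three housekeeping genes. HepaRG cultures were plated 48 h, then treated 48 h with test chemical (top 100 uM, half-log, 0.5% DMSO vehicle); curves were fitted bidirectionally against DMSO.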

Read-out in experiment [7]: Apoptosis regulator Bcl-2 (Homo sapiens) (UniProt P10415)
Briefly: LTEA_HepaRG_BCL2: Life Technologies and Expression Analysis (LTEA) Assay for Bcl-2 gene using HepaRG (AID 2283475). Summed up:
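qRT-PCR of BCL2 transcript, normalized to three housekeeping genes (ACTB, GAPDH, POLR2A), after 48 h chemical exposure of HepaRG cells; concentrations top 100 uM with half-log dilutions, 0.5% DMSO vehicle, duplicates; changes up or down fitted relative to vehicle.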

Read-out in experiment [8]: Bcl-2 (BID) gene, BID (gene 637)
In words: LTEA_HepaRG_BID: Life Technologies and Expression Analysis (LTEA) Assay for Bcl-2 (BID) gene using HepaRG (AID 2283476). A digest of the protocol:
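Duplicate 48 h treatments of HepaRG cells in serum-free induction medium spanned 100 uM downward in half-log steps, 0.5% DMSO. Transcript change quantified by qRT-PCR against three housekeeping genes, fitted up or down versus DMSO.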

Read-out in experiment [9]: Caspase-3 (Homo sapiens) (UniProt P42574)
In words: LTEA_HepaRG_CASP3: Life Technologies and Expression Analysis (LTEA) Assay for cysteine-aspartic acid protease (CASP3) using HepaRG (AID 2283477). A digest of the protocol:
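Expression of CASP3 was quantified by TaqMan qRT-PCR against three housekeeping genes (ACTB, GAPDH, POLR2A), bidirectionally versus 0.5% DMSO. HepaRG cultures received compounds in duplicate, top 100 uM with half-log steps, for 48 h in serum-free induction medium.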

Read-out in experiment [10]: Cytochrome P450 (CYP24A1), CYP24A1 (gene 1591)
Briefly: LTEA_HepaRG_CYP24A1: Life Technologies and Expression Analysis (LTEA) Assay for Cytochrome P450 (CYP24A1) using HepaRG (AID 2283478). A digest of the protocol: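 mRNA of CYP24A1 quantified by TaqMan qRT-PCR (ACTB/GAPDH/POLR2A normalization) after 48 h chemical exposure of HepaRG cells, top concentration 100 uM, half-log steps, 0.5% DMSO vehicle, duplicates. Curves fitted bidirectionally against DMSO baseline.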

Read-out in experiment [11]: Cytochrome P450 (CYP1A2), CYP1A2 (gene 1544)
In words: LTEA_HepaRG_CYP1A2: Life Technologies and Expression Analysis (LTEA) Assay for Cytochrome P450 (CYP1A2) using HepaRG (AID 2283479). A digest of the protocol:
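CYP1A2 transcript measured by TaqMan qRT-PCR against three housekeeping genes after 48-hour chemical exposure of HepaRG cells. Eight-point half-log series topping at 100 uM in 0.5% DMSO, duplicates; gain or loss fitted relative to vehicle.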

Read-out in experiment [12]: cysteine-aspartic acid protease (CASP8), CASP8 (gene 841)
Briefly: LTEA_HepaRG_CASP8: Life Technologies and Expression Analysis (LTEA) Assay for cysteine-aspartic acid protease (CASP8) using HepaRG (AID 2283480). A digest of the protocol:
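CASP8 transcript measured by TaqMan qRT-PCR with ACTB/GAPDH/POLR2A normalization, after 48 h chemical exposure of HepaRG cells in serum-free induction medium. Eight concentrations, top 100 uM, half-log steps, 0.5% DMSO vehicle; fits in both directions versus DMSO.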

Read-out in experiment [13]: Cytochrome P450 (CYP2B6), CYP2B6 (gene 1555)
In words: LTEA_HepaRG_CYP2B6: Life Technologies and Expression Analysis (LTEA) Assay for Cytochrome P450 (CYP2B6) using HepaRG (AID 2283481). A digest of the protocol: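 CYP2B6 transcript level quantified by qRT-PCR against three housekeeping genes, fitted bidirectionally relative to DMSO. HepaRG cultures received chemicals for 48 h, 8-point half-log series from 100 uM in 0.5% DMSO, duplicate wells, serum-free induction medium.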

Read-out in experiment [14]: Cytochrome P450 2C19 (Homo sapiens) (UniProt P33261)
In words: LTEA_HepaRG_CYP2C19: Life Technologies and Expression Analysis (LTEA) Assay for CYP2C19 using HepaRG (AID 2283482). A digest of the protocol: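 CYP2C19 transcript levels by qRT-PCR, normalized to three housekeeping genes, in HepaRG cells after 48 h chemical exposure. Eight-point half-log series topping at 100 uM, 0.5% DMSO vehicle. Increases and decreases both fitted against DMSO.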

Read-out in experiment [15]: CYP2C8 (gene 1558)
Briefly: LTEA_HepaRG_CYP2C8: Life Technologies and Expression Analysis (LTEA) Assay for CYP2C8 using HepaRG (AID 2283483). A digest of the protocol:
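CYP2C8 expression measured by TaqMan qRT-PCR and normalized to three housekeeping genes. HepaRG cultures were treated for 48 h with an eight-point half-log series topping at 100 uM, vehicle 0.5% DMSO, duplicates; fitted both directions against DMSO.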

Read-out in experiment [16]: CYP2C9 (gene 1559)
Briefly: LTEA_HepaRG_CYP2C9: Life Technologies and Expression Analysis (LTEA) Assay for CYP2C9 using HepaRG (AID 2283484). Summed up:
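CYP2C9 transcript level, quantified by TaqMan qRT-PCR against three housekeeping genes, was fitted bidirectionally relative to 0.5% DMSO. HepaRG cultures were treated 48 h, in duplicate, at eight half-log concentrations topping at 100 uM.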

Read-out in experiment [17]: CYP2E1 (gene 1571)
Briefly: LTEA_HepaRG_CYP2E1: Life Technologies and Expression Analysis (LTEA) Assay for CYP2E1 using HepaRG (AID 2283485). A digest of the protocol:
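CYP2E1 transcript measured by Fluidigm qRT-PCR against three housekeeping genes in human HepaRG cells treated 48 h (top 100 uM, half-log steps, 0.5% DMSO vehicle). Gain or loss fitted relative to DMSO baseline.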

Read-out in experiment [18]: CYP4A11 (gene 1579)
Briefly: LTEA_HepaRG_CYP4A11: Life Technologies and Expression Analysis (LTEA) Assay for CYP4A11 using HepaRG (AID 2283486). Summed up:
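Readout is CYP4A11 transcript level by qRT-PCR, normalized to three housekeeping genes and fitted bidirectionally against 0.5% DMSO. Human HepaRG cells were treated 48 h, in duplicate, with an 8-point half-log series topping at 100 uM.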

Read-out in experiment [19]: Cytochrome P450 3A4 (Homo sapiens) (UniProt P08684)
In words: LTEA_HepaRG_CYP3A4: Life Technologies and Expression Analysis (LTEA) Assay for CYP3A4 using HepaRG (AID 2283487). Summed up:
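HepaRG, 48 h exposure, 8-pt CRC from 100 uM (half-log), 0.5% DMSO, duplicates; serum-free induction medium. Readout: CYP3A4 mRNA, qRT-PCR, ACTB/GAPDH/POLR2A normalization. Bidirectional fit vs DMSO.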

Activity calls are given as the source filed them. Rule for the calls: active = hit-call score of the fitted dose curve at least 0.9, where 1 is the maximum; inactive = score below 0.9.

Caspase-3 (Homo sapiens), sequence (P42574 whole entry, looked up): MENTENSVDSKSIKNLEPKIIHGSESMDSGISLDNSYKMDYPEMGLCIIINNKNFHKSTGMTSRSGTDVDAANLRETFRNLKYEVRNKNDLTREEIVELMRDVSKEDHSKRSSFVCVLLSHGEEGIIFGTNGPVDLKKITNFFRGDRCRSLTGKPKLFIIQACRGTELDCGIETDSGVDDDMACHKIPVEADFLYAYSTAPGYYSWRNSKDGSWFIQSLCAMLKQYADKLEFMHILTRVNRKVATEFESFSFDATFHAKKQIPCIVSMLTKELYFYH
Cytochrome P450 2C19 (Homo sapiens), sequence (P33261 whole entry, looked up): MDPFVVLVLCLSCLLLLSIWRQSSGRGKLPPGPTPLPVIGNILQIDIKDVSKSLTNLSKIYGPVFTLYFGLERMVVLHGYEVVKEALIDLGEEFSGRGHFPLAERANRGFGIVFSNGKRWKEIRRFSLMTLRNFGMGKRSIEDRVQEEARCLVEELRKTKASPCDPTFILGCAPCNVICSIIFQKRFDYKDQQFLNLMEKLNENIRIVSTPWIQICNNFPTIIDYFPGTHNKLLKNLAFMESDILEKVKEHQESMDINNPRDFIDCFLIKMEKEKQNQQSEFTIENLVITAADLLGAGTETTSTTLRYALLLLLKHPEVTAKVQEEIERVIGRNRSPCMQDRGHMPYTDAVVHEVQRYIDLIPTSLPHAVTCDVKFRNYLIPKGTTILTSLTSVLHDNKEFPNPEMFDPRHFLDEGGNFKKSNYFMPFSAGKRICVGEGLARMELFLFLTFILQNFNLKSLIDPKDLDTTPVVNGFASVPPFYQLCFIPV
Apoptosis regulator Bcl-2 (Homo sapiens), sequence (P10415 whole entry, looked up): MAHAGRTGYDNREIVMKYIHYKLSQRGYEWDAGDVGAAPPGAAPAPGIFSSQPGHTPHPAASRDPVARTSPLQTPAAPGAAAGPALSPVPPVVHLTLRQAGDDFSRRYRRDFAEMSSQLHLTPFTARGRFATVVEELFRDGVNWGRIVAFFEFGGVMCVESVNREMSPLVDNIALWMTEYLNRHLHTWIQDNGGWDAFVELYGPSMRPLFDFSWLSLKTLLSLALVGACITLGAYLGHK
Cytochrome P450 3A4 (Homo sapiens), sequence (P08684 whole entry, looked up): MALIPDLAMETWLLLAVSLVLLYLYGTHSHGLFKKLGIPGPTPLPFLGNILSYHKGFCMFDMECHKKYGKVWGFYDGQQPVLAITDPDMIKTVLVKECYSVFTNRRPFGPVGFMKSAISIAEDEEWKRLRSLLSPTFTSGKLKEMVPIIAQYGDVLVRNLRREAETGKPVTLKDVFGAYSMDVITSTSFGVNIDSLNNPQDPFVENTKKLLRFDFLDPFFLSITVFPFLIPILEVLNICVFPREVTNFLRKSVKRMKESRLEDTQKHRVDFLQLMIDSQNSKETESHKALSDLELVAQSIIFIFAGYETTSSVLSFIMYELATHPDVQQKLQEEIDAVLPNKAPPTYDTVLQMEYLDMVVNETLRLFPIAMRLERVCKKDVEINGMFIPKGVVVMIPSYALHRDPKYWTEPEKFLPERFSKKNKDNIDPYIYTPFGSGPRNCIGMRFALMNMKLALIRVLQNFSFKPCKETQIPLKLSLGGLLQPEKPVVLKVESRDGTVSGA

As a reminder, the AC50 is the concentration giving half of the maximal activity seen. In the case of `CCNc1nc(Cl)nc(NCC)n1`, the result in [1], in experiment [2], in experiment [3], in experiment [4], in experiment [5] and in experiment [6] was inactive. In addition, the call in experiment [7], in experiment [8], in experiment [9], in [10], in experiment [12] and in experiment [14] was inactive. In addition, the compound was classed as inactive in experiment [15], in [16], in experiment [17], in experiment [18] and in experiment [19]. The AC50 was 50 µM (active) in experiment [11] and 11.3 µM (active) in experiment [13].
Turning to `COc1cnc(OC)n2nc(NS(=O)(=O)c3c(OCC(F)F)cccc3C(F)(F)F)nc12`, the call in [1], in experiment [2], in experiment [3], in experiment [4], in [6] and in [7] was inactive. In addition, the outcome in experiment [8], in experiment [9], in [10], in experiment [11], in experiment [12] and in [15] was inactive. For the same compound, the compound was called inactive in [16]. For the same compound, the AC50 in [5] is 50 µM (active); in experiment [13], 6.02 µM (active); in experiment [14], 10.8 µM (active); in [17], 30.2 µM (active); in experiment [18], 11.5 µM (active); in [19], 8.2 µM (active).
Consider `COc1ccc(C(c2ccc(OC)cc2)C(Cl)(Cl)Cl)cc1`, for which the compound was classed as inactive in [2], in experiment [3], in [4], in experiment [6], in experiment [8] and in experiment [9]. Further, the result in [10], in experiment [11], in experiment [12], in experiment [15] and in [16] was inactive. Besides, the AC50 in [5] was 78.4 µM (active); in [7] it was 86.3 µM (active); in experiment [13], 12.4 µM (active); in [14], 12.7 µM (active); in experiment [17], 66 µM (active); in [18], 79 µM (active).
